This assay relates to RARa homodimer (NR concentration 270 nM). Kind of assay: PBM binding z-score (relative to random genomic background probes); higher = stronger binding; sequences stand for … in GC…GCGATTGACAGCGTAGAATGAAGG
Put shortly: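 Scanned fluorescence from custom Agilent 4×180K protein-binding microarrays was regression-normalized. Binding z-scores use random background probes as reference. Ligand-free nuclear receptor dimers were incubated on the arrays for 1 h and detected with antibodies against each partner (one per run).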
For TGAATGAGGTTAAAGATCTGGGAACGTGGCGTCG, the PBM binding z-score was -0.239.

CTCGCAAGGTCGGTTGAGGTGAGTATACGGATAA showed a PBM binding z-score of -0.537. As for CCACACAGGTGAAAGGTAACTCAGTCTGGTACGC, the figure is 0.461. Take CCTACTGCGCCAAGGTCATTGATCAGTCAAAGCA: the PBM binding z-score was 1.07. The sequence TCTATTAGTTGAAGTGCAACCGACGAGTCCGTTT returned a PBM binding z-score of 0.781. AGAACGAGGGCAATGAGTAGATAGCACGGGTGGC: the PBM binding z-score came to 0.137.

Regarding TTGCCAAGGTGAAGGTCGTTGATCCCTCTGTAGA, the PBM binding z-score is -0.87. The sequence TCTAGTTGGTCACGGAGGTCACACACGACGGGTA registered a PBM binding z-score of 1.29.

ACAGACAGGTTAGTGAAGGTAACTCAGCTGGACG: the PBM binding z-score was found to be 0.0654. Sequence GCGATTGGGGCAAAGCAGGTTACCATAAGGTTGG registered a PBM binding z-score of 0.0153. For the sequence ATCTCTAGGTAAGACTCCGTTCAGTGAAGAACGC, the PBM binding z-score was found to be 0.882. Regarding CCGACTGGGCCACGAAAGGTCATTGATTCAGTGA, the PBM binding z-score is 0.265. As for AATACAGGGTCATTGTAGGCCAGAGTACGCACAG, the figure is 0.607; as for TTACCAAGGTGAGCTGAGGTCGTGGATCCAACTC, -0.727; as for TCTATTAGTTGATTAGGGCAACCGCAACAGCGGA, 0.676. In turn, AGTCAAAGTTCATCTAGGTAACCTAAGATATGCT registered a PBM binding z-score of 1.21. Consider TCAGACAGGTGAAGGTAACGCAGGTACGCAGTCG, for which the PBM binding z-score was found to be 0.254.

Consider AGAATGAGGTTATATGTAGATCAGGGAAGAAAGT, for which the PBM binding z-score turned out to be 1.37.

Turning to GCTCGGAGGACAAGGTCAGAGATTTGTCCGTAGA, the PBM binding z-score is -0.275.

TCTGCTAGGTCAGTTGGTCAGGTAACGAGCTGCC registered a PBM binding z-score of -0.871.

Take CCTCGGAGGACTACAGGAGGTCAGAGCTGCCAGA: the PBM binding z-score is -0.496. For GGAACGACGGCAAGTTGATAGCAGAGTTTGATGG, the PBM binding z-score is -0.783.
